A selection: hits, their analogues and other compounds. The true share with any hit is near 3.6%.
Pf apPOL block = Pf-apPOL DNA polymerase inhibition; hit rate 0.25% among 210,000; inhibition, % at 10 µM; AID 1794808; Recombinant Pf-apPOL, molecular beacon fluorescence, 1.5 h
mHTT CaM bind = disrupts binding of mutant huntingtin to calmodulin | P42858 | AlphaScreen His-mHTT/GST-CaM binding, luminescence | inhibition, % at 15 µM | hit rate 3.6% among 190,000
Target sequence (P42858 whole entry, looked up, change not shown): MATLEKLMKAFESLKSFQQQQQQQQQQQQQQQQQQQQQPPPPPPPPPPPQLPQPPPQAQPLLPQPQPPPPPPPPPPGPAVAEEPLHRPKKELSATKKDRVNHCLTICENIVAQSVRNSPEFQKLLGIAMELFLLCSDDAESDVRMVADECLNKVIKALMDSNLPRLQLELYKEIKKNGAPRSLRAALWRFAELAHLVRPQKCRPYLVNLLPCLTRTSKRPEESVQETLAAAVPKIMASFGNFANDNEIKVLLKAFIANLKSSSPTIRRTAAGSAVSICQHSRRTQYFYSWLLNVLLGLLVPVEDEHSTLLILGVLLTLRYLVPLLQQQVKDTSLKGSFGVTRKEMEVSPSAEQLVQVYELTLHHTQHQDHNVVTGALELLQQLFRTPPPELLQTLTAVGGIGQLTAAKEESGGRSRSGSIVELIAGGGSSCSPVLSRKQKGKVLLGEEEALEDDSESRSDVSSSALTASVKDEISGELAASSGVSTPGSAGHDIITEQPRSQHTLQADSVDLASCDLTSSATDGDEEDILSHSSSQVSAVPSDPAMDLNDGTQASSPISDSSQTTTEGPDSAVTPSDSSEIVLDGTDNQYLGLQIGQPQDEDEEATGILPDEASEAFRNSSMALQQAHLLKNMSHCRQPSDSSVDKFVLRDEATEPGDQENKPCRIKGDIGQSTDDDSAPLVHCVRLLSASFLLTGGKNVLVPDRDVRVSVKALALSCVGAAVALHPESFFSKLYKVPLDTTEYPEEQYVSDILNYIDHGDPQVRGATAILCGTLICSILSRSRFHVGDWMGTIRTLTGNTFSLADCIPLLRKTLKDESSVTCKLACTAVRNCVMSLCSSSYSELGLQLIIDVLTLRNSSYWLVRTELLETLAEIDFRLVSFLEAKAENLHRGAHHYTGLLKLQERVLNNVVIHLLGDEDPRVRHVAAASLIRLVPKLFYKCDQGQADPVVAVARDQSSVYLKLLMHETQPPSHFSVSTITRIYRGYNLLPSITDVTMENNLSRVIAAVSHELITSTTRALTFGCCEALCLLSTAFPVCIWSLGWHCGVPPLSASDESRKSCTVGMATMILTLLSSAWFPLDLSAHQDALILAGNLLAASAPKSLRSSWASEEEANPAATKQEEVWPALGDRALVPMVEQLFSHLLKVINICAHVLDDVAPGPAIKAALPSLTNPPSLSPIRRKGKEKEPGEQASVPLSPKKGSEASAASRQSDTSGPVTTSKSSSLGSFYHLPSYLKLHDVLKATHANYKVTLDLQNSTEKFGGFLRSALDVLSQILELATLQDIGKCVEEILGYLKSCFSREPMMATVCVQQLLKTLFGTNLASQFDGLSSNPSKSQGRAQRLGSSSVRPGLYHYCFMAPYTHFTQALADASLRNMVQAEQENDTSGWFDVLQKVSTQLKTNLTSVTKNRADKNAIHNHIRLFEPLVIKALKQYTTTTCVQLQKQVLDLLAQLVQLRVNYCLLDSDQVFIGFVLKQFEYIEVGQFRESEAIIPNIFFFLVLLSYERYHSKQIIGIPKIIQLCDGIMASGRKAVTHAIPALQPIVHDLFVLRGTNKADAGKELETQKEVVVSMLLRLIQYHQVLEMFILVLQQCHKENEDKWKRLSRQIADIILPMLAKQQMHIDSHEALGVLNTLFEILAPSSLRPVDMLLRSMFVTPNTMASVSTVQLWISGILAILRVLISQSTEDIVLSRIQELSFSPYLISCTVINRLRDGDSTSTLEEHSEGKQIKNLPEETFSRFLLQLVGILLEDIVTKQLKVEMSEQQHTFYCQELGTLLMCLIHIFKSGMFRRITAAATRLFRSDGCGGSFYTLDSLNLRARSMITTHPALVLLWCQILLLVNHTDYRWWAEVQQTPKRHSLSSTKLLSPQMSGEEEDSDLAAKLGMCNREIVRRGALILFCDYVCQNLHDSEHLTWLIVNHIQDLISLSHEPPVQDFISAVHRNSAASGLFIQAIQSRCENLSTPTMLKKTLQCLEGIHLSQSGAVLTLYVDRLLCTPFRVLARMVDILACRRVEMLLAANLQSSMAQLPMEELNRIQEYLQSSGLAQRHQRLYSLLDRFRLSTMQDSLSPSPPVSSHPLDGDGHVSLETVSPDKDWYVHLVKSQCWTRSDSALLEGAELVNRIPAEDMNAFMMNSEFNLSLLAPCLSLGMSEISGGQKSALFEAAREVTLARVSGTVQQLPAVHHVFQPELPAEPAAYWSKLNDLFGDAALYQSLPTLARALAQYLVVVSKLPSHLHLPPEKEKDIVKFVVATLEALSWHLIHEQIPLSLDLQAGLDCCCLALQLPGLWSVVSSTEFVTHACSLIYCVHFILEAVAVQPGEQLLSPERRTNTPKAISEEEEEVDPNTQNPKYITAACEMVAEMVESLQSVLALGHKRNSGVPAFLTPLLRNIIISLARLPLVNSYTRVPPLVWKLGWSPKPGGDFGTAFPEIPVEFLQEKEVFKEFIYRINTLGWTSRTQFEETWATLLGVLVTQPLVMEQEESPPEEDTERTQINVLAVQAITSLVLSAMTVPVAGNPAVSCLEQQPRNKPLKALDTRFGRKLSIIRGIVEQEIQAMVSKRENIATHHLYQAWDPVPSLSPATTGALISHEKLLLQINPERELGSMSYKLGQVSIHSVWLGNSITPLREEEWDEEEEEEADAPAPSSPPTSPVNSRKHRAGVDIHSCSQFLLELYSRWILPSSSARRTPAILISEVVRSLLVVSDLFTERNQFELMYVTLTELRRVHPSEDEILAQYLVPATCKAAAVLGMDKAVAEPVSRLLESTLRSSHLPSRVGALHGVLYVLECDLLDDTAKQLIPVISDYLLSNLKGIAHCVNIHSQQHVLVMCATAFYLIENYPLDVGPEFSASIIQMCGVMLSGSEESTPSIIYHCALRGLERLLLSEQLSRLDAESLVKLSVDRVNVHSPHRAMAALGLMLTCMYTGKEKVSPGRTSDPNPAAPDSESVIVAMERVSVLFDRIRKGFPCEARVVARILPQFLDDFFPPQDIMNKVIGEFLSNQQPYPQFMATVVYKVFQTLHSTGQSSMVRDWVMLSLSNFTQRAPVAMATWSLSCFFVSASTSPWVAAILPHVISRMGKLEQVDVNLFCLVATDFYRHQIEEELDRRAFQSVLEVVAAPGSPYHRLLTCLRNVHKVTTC
Of the large screens only hits and unclear results are named; the others gave an inactive call. No stated cut-off is given here; in the data, active means inhibition above about 50%; inactive means the rest.

O=C(O)C1CCCCN1Cc1ccccc1 (configuration not stated)	none
CCOC(=O)c1c(C(C)(C)C)oc2ccc(OC(=O)c3ccc(OC)c(OC)c3)cc12	none
CCOc1ccc(C(=O)N2CCc3c(c(C(=O)NCc4ccc(F)cc4)nn3C)C2)cc1	none
Cc1cccc(NC(c2cccc(F)c2)c2ccc3cccnc3c2O)n1 (configuration not stated)	mHTT CaM bind 99
COc1cccc(CN2CCc3c(cc(C(=O)Nc4cccc(C)c4C)n3C)C2)c1	none
COc1ccc2c(=O)c(Oc3ccccc3)c(C(F)(F)F)oc2c1C	none
CCOc1cc(-c2ccc(O)c(O)c2)cc(=O)c2c(C)oc(C)c12	none
Cc1ccccc1-c1cc(-c2ccccc2O)on1	none
COc1cc(O)c(C(CCN2CCCC(C)C2)c2ccc(N(C)C)cc2)c(OC)c1 (configuration not stated)	mHTT CaM bind 55
COc1cccc(NC(=O)N2CCN(c3nc4c(C)ccc(C)c4s3)CC2)c1	none
COc1cccc(NC2=C(N(C)C)C(=O)c3ccccc3C2=O)c1	mHTT CaM bind 58
CC1=NN(C(=S)c2ccc(C)cc2)C(C)(O)C1CC(C)C (configuration not stated)	mHTT CaM bind 76 (no result: Pf apPOL block)
N#Cc1cccc(C(=O)N2CCC3(CC2)NC(=O)N(Cc2ccccc2)C3=O)c1	none
O=C1c2ccc(F)cc2C(=O)N1c1ccccc1F	none
COc1ccc(O)c(C2Oc3ccccc3C3CC(c4cccs4)=NN32)c1 (configuration not stated)	none
CCCC(=O)NC(c1ccc(Cl)cc1)c1ccc2cccnc2c1O (configuration not stated)	mHTT CaM bind 99
CSc1nnc(-c2nn(C)c3c2CN(C(=O)c2ccccc2F)CC3)n1C	none
COc1ccccc1CCNC(=O)C(=O)Nc1cc(N2CCCS2(=O)=O)ccc1C	none
O=C(NCc1cccnc1-c1ccccc1)c1ccc2c(c1)OCO2	none
COc1ccc(CC(=O)N2CCc3c(c(CO)nn3CC3CC3)C2)cc1	none
Cn1c(N2CCC(C(=O)N3CCN(c4ccccn4)CC3)CC2)cc(=O)n(C)c1=O	none
CC(=O)C1=C(C)NC(C)=C(C(C)=O)C1c1cccc([N+](=O)[O-])c1	none (no result: mHTT CaM bind)
COc1ccccc1C(=O)Nc1cccc(-c2nc3ncccc3o2)c1	mHTT CaM bind 58
COc1cc(C)c(S(=O)(=O)NCc2cccnc2)cc1C	none
C[C@H]1[C@@H](c2ccccc2)Oc2c(Cl)cccc2S(=O)(=O)N1Cc1cccc(F)c1	none
COC1CCCCC1Nc1ccc2c(c1)CCC2 (configuration not stated)	mHTT CaM bind 52 (no result: Pf apPOL block)
Cn1cccc(C(=O)N2CCC(c3ccccc3)C2)c1=O (configuration not stated)	none
COc1cccc(C(=O)Nc2ccc(-n3nncc3-c3ccccc3)cc2)c1OC	mHTT CaM bind 57
COc1ccccc1/C=C1\N=C(c2cc([N+](=O)[O-])cc([N+](=O)[O-])c2)OC1=O	none
O=C1/C(=C/c2ccsc2)CS/C1=C\c1ccsc1	mHTT CaM bind 63
CC1(C)OC2OC(C3CO3)C(O)C2O1 (configuration not stated)	none
O=C(Nc1ccc2sccc2c1)c1coc2ccccc2c1=O	none
COc1ccc(Cl)cc1NC(=O)N1CCn2cccc2C1Cc1ccccc1 (configuration not stated)	mHTT CaM bind 62
CC1=C(C(=O)N2CCOCC2)C(c2ccc(F)cc2)n2c(nc3ccccc32)N1 (configuration not stated)	none
O=c1cc(CN2CCC(Cc3ccccc3)CC2)c2cc(O)ccc2o1	none
COc1ccc(NC(=O)N2CC3CC2CC3NS(=O)(=O)c2ccccc2)c(C)c1 (configuration not stated)	none
NC(N)=NC(N)=Nc1cc(-c2cccs2)[nH]n1	none (no result: mHTT CaM bind)
COCCNC(=O)c1ccc2c(c1)NC(=O)C(N1CCOCC1)S2 (configuration not stated)	none
O=C(Nc1cc(-c2cccs2)nn1CCO)C1c2ccccc2Oc2ccccc21	mHTT CaM bind 58
COc1cccc(CNc2ccc3cn[nH]c3c2)c1OC	mHTT CaM bind 53.7
CC1C(=NO)C(C)C(c2ccc(N(C)C)cc2)NC1c1ccc(N(C)C)cc1 (configuration not stated)	mHTT CaM bind 76
Cc1cccc2oc(-c3cc(N=Cc4cc([N+](=O)[O-])cc([N+](=O)[O-])c4O)ccc3O)nc12	none
O=C1CSC(c2cn(-c3ccccc3)nc2-c2cc3ccccc3oc2=O)N1CC1CCCO1 (configuration not stated)	mHTT CaM bind 58
Cn1ccc2c(N(Cc3ccccc3)Cc3ccccc3)cc3c(c21)C1CCC3C1 (configuration not stated)	none
CCOc1cc(-c2ccc(OCc3ccccc3)c(OC)c2)cc(=O)c2c(C)oc(C)c12	mHTT CaM bind 70

Source: PubChem BioAssay (University of Kansas High Throughput Screening Laboratory)
